According to PubChem BioAssay (NCATS):
Inconclusive results are not listed. Activity calls are given as the source filed them. Unless noted, calls follow the shape of the dose curve; as a rule, active = well fitted curve in the direction sought with a large enough effect; inconclusive = small, poorly fitted or top-dose-only effect, or another doubt; inactive = no such curve, though single readings can be large; an effect the other way counts as inactive or inconclusive.

Tests used:
[1] = qHTS to identify inhibitors of the type 1 interferon - major histocompatibility complex class I in skeletal muscle: primary screen against the NCATS Pharmaceutical Collection (AID 1347407);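 also: luminescence of HiBiT knocked into endogenous HLA-B as interferon-induced MHC class I level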
Method in brief: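 Luminescence from HiBiT-tagged endogenous HLA-B*08:01 served as the read-out of IFN-beta-induced MHC class I in CRISPR-engineered C25cl48 myoblasts. Cells received 4 ng/ml IFN-beta plus compound (high final 46 uM, […]) for 24 h.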

[2] = target: Protein phosphatase 1D (Homo sapiens) (UniProt O15297); assay: RapidFire Mass Spectrometry qHTS Assay for Modulators of WT P53-Induced Phosphatase 1 (WIP1) (AID 1347424);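 also: amount of dephosphorylated VEPPL-S-QETFS peptide product formed by WIP1; series mostly up to about 63 µM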
Protein phosphatase 1D (Homo sapiens), sequence (O15297 whole entry, looked up): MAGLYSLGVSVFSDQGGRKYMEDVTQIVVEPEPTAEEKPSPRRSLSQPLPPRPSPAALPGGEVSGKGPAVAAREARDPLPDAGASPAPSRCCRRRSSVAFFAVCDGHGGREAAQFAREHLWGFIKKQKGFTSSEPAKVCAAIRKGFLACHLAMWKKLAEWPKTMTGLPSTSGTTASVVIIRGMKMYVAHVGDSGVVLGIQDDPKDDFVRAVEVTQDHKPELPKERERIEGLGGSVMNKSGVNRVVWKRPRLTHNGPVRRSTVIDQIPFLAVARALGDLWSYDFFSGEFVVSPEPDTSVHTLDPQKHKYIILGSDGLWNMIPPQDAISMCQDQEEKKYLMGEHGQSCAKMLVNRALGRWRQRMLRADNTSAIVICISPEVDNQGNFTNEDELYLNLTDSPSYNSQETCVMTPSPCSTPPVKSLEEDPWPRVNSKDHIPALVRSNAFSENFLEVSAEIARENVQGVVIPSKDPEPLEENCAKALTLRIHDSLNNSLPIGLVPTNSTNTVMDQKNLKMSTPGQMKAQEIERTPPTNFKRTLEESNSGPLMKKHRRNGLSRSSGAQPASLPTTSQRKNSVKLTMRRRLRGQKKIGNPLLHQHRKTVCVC
Method in brief: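 10 nM WIP1 preincubated with compounds 1 hr at room temperature in pH 7.5 Tris buffer with 30 mM MgCl2, 1 mM TCEP; 2 uM VEPPL-pS-QETFS phosphopeptide for 5 min, formic acid quench; dephosphorylated product quantified by RapidFire MS against labelled standard.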

[3] = target: Protein phosphatase 1D (Homo sapiens) (UniProt O15297); assay: Rhodamine-PBP qHTS Assay for Modulators of WT P53-Induced Phosphatase 1 (WIP1) (AID 1347425)
Method in brief: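 The read-out is the change in Rhodamine-PBP fluorescence (f1 - f0, ex 525/em 598 nm) as Pi is released, read each minute for 11 min. Final reaction: 5 nM WIP1, 10 uM phosphopeptide VEPPL-pS-QETFS, 10 uM Rh-PBP, 50 mM Tris-HCl pH 7.5, 30 mM MgCl2. Compound was preincubated with enzyme for 1 hour at room temperature.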

[4] = Primary qHTS for inhibitors of SARS-S pseudo-typed particle cell entry (AID 1479145; calls by dose curve; also: nearly all actives have a fitted effect of over 45% in size; also: potency is read from the fitted curve at half-maximal effect)
[5] = Primary qHTS for Huh7 cytotoxicity: counterscreen for inhibitors of MERS-S pseudotyped particle cell entry (AID 1479147; calls by dose curve; also: potency is read from the fitted curve at half-maximal effect)
[6] = Primary qHTS for inhibitors of MERS-S pseudo-typed particle cell entry (AID 1479149; calls by dose curve; also: nearly all actives have a fitted effect of over 60% in size)
[7] = Primary qHTS for Vero E6 cytotoxicity: counterscreen for inhibitors of SARS-S pseudo-typed particle cell entry (AID 1479150; calls by dose curve; also: potency is read from the fitted curve at half-maximal effect)

Measured: Potency

C[N+]1(C)[C@@H]2CC[C@H]1CC(OC(=O)C(CO)c1ccccc1)C2 (stereo partly drawn)
inactive: [1] | [2] | [3] | [4] | [5] | [6] | [7]

NC(=O)OCCCc1ccccc1
inactive: [1] | [2] | [3] | [4] | [5] | [6] | [7]

Nc1ccccc1C(=O)OCC(O)CO (stereo not drawn)
inactive: [1] | [2] | [3] | [4] | [5] | [6] | [7]

CNC(=O)NC(O)C(Cl)(Cl)Cl (stereo not drawn)
inactive: [1] | [2] | [3]

CC(C)(O)C(Cl)(Cl)Cl
inactive: [1] | [2] | [3] | [4] | [5] | [6] | [7]

Cc1ccc(N=CN(C)C=Nc2ccc(C)cc2C)c(C)c1
inactive: [1] | [2] | [3] | [4] | [5] | [6] | [7]

CCC1(c2cccc(O)c2)CCCCN(C)C1 (stereo not drawn)
inactive: [1] | [2] | [3] | [4] | [5] | [6] | [7]

COc1cc(C[C@@H](C)N)c(OC)cc1C
inactive: [1] | [2] | [3]

Cc1nnc2n1-c1sc(CCC(=O)N3CCOCC3)cc1C(c1ccccc1Cl)=NC2
inactive: [1] | [2] | [3] | [4] | [5] | [6] | [7]

O=c1n(Cl)c(=O)n(Cl)c(=O)n1Cl
inactive: [1] | [2] | [3] | [4] | [5] | [7]

O=C(CCCCl)c1ccc(F)cc1
inactive: [1] | [2] | [3]

Cc1cccc(Cc2cnc[nH]2)c1C
inactive: [1] | [2] | [3] | [4] | [5] | [6] | [7]

C=CCN1CC[C@]23CCCC[C@H]2[C@H]1Cc1ccc(O)cc13
inactive: [1] | [2] | [3] | [4] | [5] | [7]

O=C(O)Cc1ccccc1
inactive: [1] | [2] | [3] | [4] | [5] | [6] | [7]

CCCC[N+]1(C)[C@@H]2CC(OC(=O)[C@H](CO)c3ccccc3)C[C@H]1[C@@H]1O[C@@H]12 (stereo partly drawn)
inactive: [1] | [2] | [3] | [4] | [5] | [6] | [7]

CN(C)C(=S)SSC(=S)N(C)C
inactive: [1] | [2] | [3] | [6]
active: [4] 0.708 µM | [5] 0.891 µM | [7] 0.891 µM

C[C@]12C=CC(=O)C=C1CC[C@@H]1[C@@H]2CC[C@@]2(C)[C@H]1CC[C@]2(C)O
inactive: [1] | [2] | [3]

CCN(CC)Cc1nccn1-c1ccc([N+](=O)[O-])cc1C(=O)c1ccccc1Cl
inactive: [1] | [2] | [3] | [5] | [6] | [7]

N#Cc1nn(-c2c(Cl)cc(C(F)(F)F)cc2Cl)c(N)c1S(=O)C(F)(F)F (stereo not drawn)
inactive: [1] | [2] | [3] | [4] | [5] | [7]

CCCCC1C(=O)NC(=O)N(C2CCCCC2)C1=O (stereo not drawn)
inactive: [1] | [2] | [3] | [4] | [5] | [6] | [7]

CC(Cc1ccccc1)NCc1ccccc1Cl (stereo not drawn)
inactive: [1] | [2] | [3] | [4] | [5] | [6] | [7]

CNC(C)Cc1ccccc1OC (stereo not drawn)
inactive: [1] | [2] | [3] | [4] | [5] | [6] | [7]

C1CN2CCC1CC2
inactive: [1] | [2] | [3]

CN(C)C(=O)Oc1cc(OC(=O)N(C)C)cc(C(O)CNC(C)(C)C)c1 (stereo not drawn)
inactive: [1] | [2] | [3] | [4] | [5] | [6] | [7]

CC[C@H]1C[C@@H]2C[C@H]3c4[nH]c5ccc(OC)cc5c4CCN(C2)[C@@H]13
inactive: [1] | [2] | [3]

CC(C)[N+](C)(CCC(C(N)=O)(c1ccccc1)c1ccccc1)C(C)C
inactive: [1] | [2] | [3] | [4] | [5] | [6] | [7]

Cc1ncc2n1-c1ccc(Cl)cc1C(c1ccccc1F)=NC2
inactive: [1] | [2] | [3]

CC(CC(C(N)=O)(c1ccccc1)c1ccccc1)N(C)C (stereo not drawn)
inactive: [1] | [2] | [3] | [4] | [5] | [6] | [7]

COc1ccc(CN2CCNCC2)c(OC)c1OC
inactive: [1] | [2] | [3] | [4] | [5] | [6] | [7]

COP(=S)(OC)Oc1ccc(S(N)(=O)=O)cc1
inactive: [1] | [2] | [3] | [4] | [5] | [6] | [7]
